Reference: PubChem BioAssay (NCI)
About 79,000 compounds went through this panel and 15% of them were active in at least one assay; those are over-represented in the sample as a whole. Calls of active or inactive are those of the source. Rule as the data show it: active = growth inhibition above about 70%; inactive = the rest. Where a SMILES comes first, the peptide text is derived from it. The star is where a group is joined. X7 = Clc1c(Cl)c(Cl)c(O*)c(Cl)c1Cl; Boc = CC(C)(C)OC(=O)*; OBn = c1ccc(CO*)cc1; Bn = c1ccc(C*)cc1

Experiments:
[1] = NCI Yeast Anticancer Drug Screen. Data for the rad50 strain (AID 155);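 also: 0% = growth of vehicle-only cultures of the same strain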; conditions: S. cerevisiae rad50 strain growth inhibition, hits give high values
Procedure, shortened: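 Readout: growth inhibition relative to vehicle-treated cultures. Compound exposure was carried out in a genetically defined yeast strain deficient in DNA damage repair.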

[2] = NCI Yeast Anticancer Drug Screen. Data for the mec2-1 strain (AID 157); conditions: S. cerevisiae mec2-1 strain, hits give high values
Procedure, shortened: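 Growth inhibition is read against vehicle-treated controls after compound exposure of the mec2-1 yeast strain, which is defective in DNA damage repair or cell cycle control.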

[3] = NCI Yeast Anticancer Drug Screen. Data for the sgs1 mgt1 strain (AID 161);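 also: 0% = growth of cultures given vehicle only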; conditions: S. cerevisiae sgs1 mgt1 strain, hits give high values
Procedure, shortened: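 Growth of a repair-deficient yeast mutant was monitored after compound treatment and expressed as inhibition relative to vehicle-treated cultures.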

[4] = NCI Yeast Anticancer Drug Screen. Data for the cln2 rad14 strain (AID 165);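 also: 0% = growth equal to vehicle treated cultures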; conditions: S. cerevisiae cln2 rad14 strain, hits give high values
Procedure, shortened: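 Growth inhibition, relative to vehicle-treated controls, is the read-out. The test organism is a yeast strain with defined genetic alterations, cln2 rad14.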

[5] = NCI Yeast Anticancer Drug Screen. Data for the bub3 strain (AID 167); conditions: S. cerevisiae bub3 mutant strain, hits give high values
Procedure, shortened: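 Readout: yeast growth inhibition, expressed relative to vehicle-only wells. The test organism is a mutant strain from a panel with lesions in DNA repair or checkpoint genes.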

[6] = NCI Yeast Anticancer Drug Screen. Data for the mlh1 rad18 strain (AID 175); conditions: S. cerevisiae mlh1 rad18 strain growth inhibition, hits give high values
Procedure, shortened: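 Cells of a genetically altered yeast strain, deficient in DNA damage repair, were treated with compound. Their growth was then compared with that of vehicle-treated cultures to give inhibition.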

[7] = at 5.0 µM (retest, dose inferred, filed as 0.5)
[8] = at 50.0 µM (retest, dose inferred, filed as 5.0)

Measured: growth inhibition

Cc1cc2c(cc1S(=O)(=O)O)C1C(C3C2C2(Cl)C(Cl)=C(Cl)C3(Cl)C2(Cl)Cl)C2(Cl)C(Cl)=C(Cl)C1(Cl)C2(Cl)Cl (configuration not stated)
inactive: [1]; [7] 1% | [1]; [8] 69% | [2]; [7] -14% | [3]; [7] 27% | [4]; [7] 33% | [4]; at 50.0 µM 60.7% | [5]; [7] -15% | [6]; [7] -20%
active: [1]; at 50.0 µM 82.4% | [2]; [8] 72% | [2]; at 50.0 µM 74.4% | [3]; [8] 87% | [3]; at 50.0 µM 86.8% | [4]; [8] 84% | [5]; [8] 82% | [5]; at 50.0 µM 70.8% | [6]; [8] 87% | [6]; at 50.0 µM 79.2%

S=C(Nc1ccccc1)SCc1ccc(Cl)cc1
inactive: [1]; [7] 1% | [2]; [7] -6% | [2]; at 50.0 µM 67.2% | [3]; [7] 1% | [4]; [7] -6% | [4]; at 50.0 µM 38.5% | [5]; [7] -5% | [6]; [7] -7%
active: [1]; [8] 96% | [1]; at 50.0 µM 90.6% | [2]; [8] 98% | [3]; [8] 96% | [3]; at 50.0 µM 84.7% | [4]; [8] 96% | [5]; [8] 97% | [5]; at 50.0 µM 86.4% | [6]; [8] 97% | [6]; at 50.0 µM 85.5%

C=C1C(=O)OC2CC3(C)CC(O)C(O)C(=C)C3CC12 (configuration not stated)
inactive: [1]; [7] 0% | [1]; [8] 6% | [2]; [7] 1% | [2]; [8] 6% | [3]; [7] -1% | [3]; [8] 14% | [4]; [7] -2% | [4]; [8] 5% | [5]; [7] 0% | [5]; [8] 8% | [6]; [7] 1% | [6]; [8] 9%
active: [1]; at 50.0 µM 91.2% | [2]; at 50.0 µM 94.7% | [3]; at 50.0 µM 93.1% | [4]; at 50.0 µM 91.5% | [5]; at 50.0 µM 93% | [6]; at 50.0 µM 92.2%

Cc1cc(Br)cc(C)c1NC(=O)C(=O)C(C(=O)c1ccc2ccccc2c1)C1OC(=O)c2ccccc21 (configuration not stated)
active: [4]; at 50.0 µM 70%
inactive: [1]; [7] 4% | [1]; [8] 38% | [1]; at 50.0 µM 12.5% | [2]; [7] 4% | [2]; [8] 19% | [2]; at 50.0 µM 14.3% | [3]; [7] 10% | [3]; [8] 11% | [3]; at 50.0 µM 27.7% | [4]; [7] 1% | [4]; [8] -14% | [5]; [7] 5% | [5]; [8] 23% | [5]; at 50.0 µM 31.5% | [6]; [7] 4% | [6]; [8] 19% | [6]; at 50.0 µM 31.8%

Cc1ccc(-c2ccccc2)n1-c1cc(Cl)ccc1O
inactive: [1]; [7] 12% | [2]; [7] 4% | [3]; [7] -1% | [4]; [7] 8% | [5]; [7] 0% | [6]; [7] 10%
active: [1]; [8] 99% | [1]; at 50.0 µM 99% | [2]; [8] 99% | [2]; at 50.0 µM 99.2% | [3]; [8] 99% | [3]; at 50.0 µM 99.2% | [4]; [8] 99% | [4]; at 50.0 µM 97.9% | [5]; [8] 99% | [5]; at 50.0 µM 99% | [6]; [8] 99% | [6]; at 50.0 µM 99.1%

Cc1c[nH]c2nc(C)n(-c3ccccc3)c(=N)c12
inactive: [1]; [7] -1% | [1]; [8] 2% | [1]; at 50.0 µM 6.1% | [2]; [7] 1% | [2]; [8] -3% | [2]; at 50.0 µM 16.5% | [3]; [7] -3% | [3]; [8] 3% | [3]; at 50.0 µM 2.5% | [4]; [7] 2% | [4]; [8] -8% | [4]; at 50.0 µM 38% | [5]; [7] -3% | [5]; [8] -3% | [5]; at 50.0 µM -6.85% | [6]; [7] -2% | [6]; [8] -2% | [6]; at 50.0 µM 8.65%

CC(C)CC(NC(=O)C(CCC(=O)OCc1ccccc1)NC(=O)OC(C)(C)C)C(=O)NC(COCc1ccccc1)C(=O)NC(Cc1ccccc1)C(=O)Oc1c(Cl)c(Cl)c(Cl)c(Cl)c1Cl (configuration not stated) (Boc-E(OBn)LS(Bn)F-X7; configuration not given here)
active: [1]; at 50.0 µM 80.5% | [2]; at 50.0 µM 84.8% | [3]; [8] 80% | [3]; at 50.0 µM 82.8% | [4]; at 50.0 µM 85.3% | [5]; [8] 84% | [5]; at 50.0 µM 78% | [6]; [8] 76% | [6]; at 50.0 µM 79.6%
inactive: [1]; [7] 39% | [1]; [8] 58% | [2]; [7] 36% | [2]; [8] 56% | [3]; [7] 38% | [4]; [7] 26% | [4]; [8] 53% | [5]; [7] 34% | [6]; [7] 42%

O=C1C=CC(=O)c2nc3c(nc21)[nH]c1ccccc13
active: [1]; [8] 91% | [1]; at 50.0 µM 95.7% | [2]; [8] 94% | [2]; at 50.0 µM 95.4% | [3]; [8] 95% | [3]; at 50.0 µM 94.7% | [4]; [8] 94% | [4]; at 50.0 µM 93.5% | [5]; [8] 93% | [5]; at 50.0 µM 91.4% | [6]; [8] 92% | [6]; at 50.0 µM 95.5%
inactive: [1]; [7] -9% | [2]; [7] -12% | [3]; [7] -23% | [4]; [7] -20% | [5]; [7] -41% | [6]; [7] -44%

O=S(=O)(c1cc(Cl)c(Cl)cc1Cl)N(CCCCCN(S(=O)(=O)c1cc(Cl)c(Cl)cc1Cl)S(=O)(=O)c1cc(Cl)c(Cl)cc1Cl)S(=O)(=O)c1cc(Cl)c(Cl)cc1Cl
inactive: [1]; [7] -9% | [1]; [8] -3% | [2]; [7] -11% | [2]; [8] -13% | [3]; [7] -14% | [3]; [8] -23% | [4]; [7] -10% | [4]; [8] -8% | [5]; [7] 19% | [5]; [8] 4% | [6]; [7] -29% | [6]; [8] -17%
active: [1]; at 50.0 µM 98.6% | [2]; at 50.0 µM 98.2% | [3]; at 50.0 µM 97.1% | [4]; at 50.0 µM 96% | [5]; at 50.0 µM 98.9% | [6]; at 50.0 µM 97.8%
